High-throughput results deposited in PubChem by several laboratories.
CYP2C9 inhib = blocks human cytochrome P450 2C9; P11712; CYP2C9 Supersomes, luciferin-H conversion, luminescence; inhibition, % at 5 µM; hit rate 20% among 96,000;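 active = blocking of liver enzyme CYP2C9 beyond about 50% at 5 µM, limit read from the data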
Cav3 T inh = blocks human Cav3.2 T-type calcium channel; O95180; Cav3.2-expressing cells, Fluo-4 calcium fluorescence FDSS; hits give low values; B-score at 10 µM; hit rate 4% among 100,000; AID 449739;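 active = single-dose well whose peak fluorescence ratio is a statistical outlier from its plate by either plate-standardised score or position-corrected B-score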
CYP2C19 inh = inhibitors of human CYP2C19; P33261; CYP2C19 Supersomes, luciferin-H EGE luminescence, 30 min; inhibition, % at 5 µM; hit rate 21% among 96,000;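 active = CYP2C19 inhibition above a set limit at 5 µM in the primary screen, cut at about 50% in these data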;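 also: plate controls were negative control wells for no effect and 2.5 mM tranylcypromine positive control for full effect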
CYP2C19 activ = activators of human cytochrome P450 2C19; recombinant CYP2C19, luciferin-H EGE luminescence; hits give high values; 0 = fully inhibited enzyme, 1 = untreated enzyme; 96,000 tested, under 10 active; activation factor at 5 µM; P33261;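 active = activation factor of at least 2 at 5 µM in the primary screen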;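 also: 0 = wells with 2.5 mM tranylcypromine and 1 = vehicle-only wells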
CYP2C9 act = increases human cytochrome P450 2C9 activity. P11712. recombinant CYP2C9, luciferin-H conversion, luminescence; hits give high values; factor 1 = untreated enzyme, 0 = blocked. activation factor at 5 µM. hit rate 1.4% among 96,000. AID 1024;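 active = activation factor of 2 or more for CYP2C9 at a 5 µM dose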;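 also: 0 = sulfaphenazole-blocked wells and 1 = vehicle-only wells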
* = called active by the depositor; · = not tested or not shown. Only some compounds are listed: those with a hit (about 27% of all), similar ones and a draw of the others.

SMILES	CYP2C9 inhib	Cav3 T inh	CYP2C19 inh	CYP2C19 activ	CYP2C9 act
CCc1ccc(Cn2nnc(C(=O)Nc3ccc(OC)cc3OC)c2N)cc1	-238	0.6	-8	1.1	3.4*
COc1ccc(NC(=O)NCc2ccccn2)cc1OC	·	-0.049	·	·	·
CN(C)c1ccc(C(=O)OCC(=O)NCC2CCCO2)cc1 (stereo not given)	-48	-0.56	83*	0.2	1.5
COc1ccc2c(c1)C(C)=CC(C)(C)N2C(=O)C(C)N1C(=O)c2ccccc2C1=O (stereo not given)	·	-0.95	·	·	·
COc1ccc2c(c1OC)C(=O)N(c1ccccn1)C2	0	0.035	0	1	1
O=C(N=Nc1c(O)[nH]c2ccc(Br)cc12)c1ccccc1-n1cccc1	64*	·	36	0.6	0.4
COc1ccc(CCNC(=O)c2ccc(CNS(=O)(=O)c3cc(C)ccc3C)cc2)cc1OC	100*	-2	76*	0.2	0
Cc1ccc(-c2nnn(CC(=O)N(c3ccccc3)C(C(=O)NC(C)(C)C)c3cccs3)n2)o1 (stereo not given)	·	1.1	·	·	·
Cc1nnc(C)c2c(C)n(C(c3ccccc3)c3ccccc3)c(C)c12	56*	-1.3	41	0.6	0.4
CCCCOC(=O)C1=C(C)Nc2ncnn2C1c1cccc(OC)c1 (stereo not given)	51*	-0.65	68*	0.3	0.5
COc1cccc(-c2cc(C(=O)Nc3c(C)nn(Cc4ccccc4C)c3C)no2)c1	30	-3.9*	5	0.9	0.7
CCCc1ccc(-c2cc(NC(=O)CSc3n[nH]c(N)n3)n(-c3ccccc3)n2)cc1	58*	-0.2	33	0.7	0.4
c1ccc(COc2ccc(CNCc3cccs3)cc2)cc1	21	-2.1	54*	0.5	0.8
Cc1cc(C)c(S(=O)(=O)c2c(C)cccc2C)c(Cl)n1	43	0.69	75*	0.3	0.6
CC(=O)Nc1ccc(S(=O)(=O)N2CCCN(S(=O)(=O)c3ccc(NC(C)=O)cc3)CC2)cc1	61*	·	30	0.7	0.4
COc1cccc(CNCc2ccccn2)c1OC	20	1.2	74*	0.3	0.8
CCOC(=O)n1c(=O)oc2ccccc21	4	·	2	1	1
CCOC(=O)N1CCC(N2CC34C=CC(O3)C(C(=O)Nc3ccc(F)cc3)C4C2=O)CC1 (stereo not given)	4	-0.17	-9	1.1	1
CCc1cc(=O)oc2cc(C)cc(OCc3nn[nH]n3)c12	18	0.61	0	1	0.8
COc1ccc(S(=O)(=O)N(CC(=O)NCc2ccco2)C2CCCCC2)cc1OC	40	-1.6	86*	0.1	0.6
O=C(CSc1nnc(Cc2ccccc2)n1Cc1ccco1)NC12CC3CC(CC(C3)C1)C2	39	-3.2*	37	0.6	0.6
CCCNC(=O)c1ccc2c(=O)n3c(-c4ccc(C)cc4)csc3nc2c1	·	0.21	·	·	·
COc1ccccc1-c1c(C)nn2c(N3CCN(c4ccccc4OC)CC3)cc(C)nc12	50	-1.4	76*	0.2	0.5
CCN1C(=O)N[C@@H](c2cccs2)C(C(C)=O)=C1C	·	0.44	·	·	·
CCN(CC)S(=O)(=O)c1ccc(NC(=O)COC(=O)CN2C(=O)c3ccccc3C2=O)cc1	81*	-0.67	33	0.7	0.2
SMILES	CYP2C9 inhib	Cav3 T inh	CYP2C19 inh	CYP2C19 activ	CYP2C9 act
Cc1cc(C(=O)O)c(CCCN)s1	-8	-0.18	-4	1	1.1
Cc1cc(OCC(=O)N2CCOCC2)cc2oc(=O)c3ccccc3c12	·	-0.12	·	·	·
O=C(N/N=C/c1ccc(Sc2nc3ccccc3s2)c([N+](=O)[O-])c1)c1ccccn1	2	-0.02	-2	1	1
COc1ccccc1S(=O)(=O)Cc1ccc(C(=O)N2CCN(c3ccc(C)cc3)C(C)C2)o1 (stereo not given)	91*	-0.85	55*	0.4	0.1
Cn1c(=O)c2cc(S(=O)(=O)NCCC(=O)NC3CCCCCCC3)ccc2n(C)c1=O	-20	1.3	-10	1.1	1.2
CCOc1ccc(S(=O)(=O)NCCCN2CCOCC2)cc1	-24	0.76	1	1	1.2
C=CCn1c(SCC(=O)N2CCOCC2)nc(O)c(Cc2ccccc2)c1=O	8	-0.75	11	0.9	0.9
CCCC(=O)Nc1ccc(C(=O)NNC(=O)COc2ccc(Br)c(C)c2)cc1	4	·	0	1	1
CCc1ccccc1S(=O)(=O)Cc1ccc(C(=O)N2CCN(c3ccccn3)CC2)o1	5	0.51	39	0.6	1
COC(=O)c1ccc(CN2C(=O)NC3(CCCCC3C)C2=O)o1 (stereo not given)	-8	0.62	9	0.9	1.1
COc1ccc(CSc2nc3ccccc3[nH]2)cc1	63*	-0.084	48	0.5	0.4
CN1C(=O)C(O)(C2COC(C)(C)CC2=O)c2ccccc21 (stereo not given)	-20	0.7	-14	1.1	1.2
COc1cc(N=c2ssnc2Cl)cc(OC)c1	100*	1.1	48	0.5	0
Cc1ccc(-c2nnc3n2N=C(c2ccc(Br)cc2)CS3)cc1	22	-0.28	4	1	0.8
CC1(C)OC(=O)C2(Cc3ccccc3N3CCCCC32)C(=O)O1 (stereo not given)	13	0.89	61*	0.4	0.9
Cc1ccccc1NC(=O)c1ccc(-n2cncn2)nc1	85*	·	99*	0	0.2
Cc1sc2nc(SCc3nc4ccccc4[nH]3)n(Cc3ccco3)c(=O)c2c1C	78*	·	17	0.8	0.2
O=C(NCc1ccco1)Nc1ccc(Br)cc1	64*	-0.2	64*	0.4	0.4
COc1ccc(N(Cc2ccco2)C(=O)c2ccccc2F)cc1OC	80*	-2.8	71*	0.3	0.2
CC(C)(C)C(=O)NC(=S)Nc1cc(C(F)(F)F)ccc1N1CCOCC1	94*	-2	96*	0	0.1
CC(C)(C)OC(=O)N1CCCC(C(=O)CC#N)C1 (stereo not given)	66*	0.051	37	0.6	0.3
COC(=O)c1[nH]c2ccc(Br)cc2c1NC(=O)CN1CCCc2ccccc21	88*	-0.22	16	0.8	0.1
O=C(Nn1c(=O)[nH]c2ccsc2c1=O)c1ccccc1	-13	-0.13	-15	1.2	1.1
CN(CC(=O)N1CCc2ccccc21)S(=O)(=O)c1cccs1	-199	-0.011	89*	0.1	3*
CCCCOc1ccc(-c2nnn(CCC(=O)N3CCOCC3)n2)cc1	9	-1.3	26	0.7	0.9
SMILES	CYP2C9 inhib	Cav3 T inh	CYP2C19 inh	CYP2C19 activ	CYP2C9 act
CCC(C(=O)NCc1ccco1)N(C(=O)CNS(=O)(=O)c1ccc(C)cc1)c1ccccc1OC (stereo not given)	13	-3.5*	23	0.8	0.9
CCOC(=O)C1=C(C)NC(=O)NC1c1cn(-c2ccccc2)nc1-c1cccs1 (stereo not given)	80*	-0.99	56*	0.4	0.2
CC1(C)CC(=O)c2cc(OCC(=O)NCCCN3CCN(c4ccc(F)cc4)CC3)ccc2O1	14	-0.33	8	0.9	0.9
COc1ccc(NCN2C(=O)CCC2=O)cc1	20	-0.13	16	0.8	0.8
Cc1nc(SCC(=O)O)c2oc3ccccc3c2n1	-6	2.5	0	1	1.1
O=C(CCn1c(=O)oc2ccccc21)Nc1cccc(Cl)c1	-102	-0.39	55*	0.4	2*
CC(C)P(=O)(Cc1cccc(C#N)c1)C(C)C	3	0.38	11	0.9	1
Cc1nnc(SCCN2C(=O)c3ccccc3C2=O)nc1C	·	1.4	·	·	·
